# Records with an inconclusive call do not appear. Activity calls are given as the source filed them. The calls were made as follows, unless noted: active = hit-call score of the fitted dose curve at least 0.9, where 1 is the maximum; inactive = score below 0.9.
# Molecular target: human Thyroid Receptor alpha (THRa1), THRA (gene 7067) (UniProt P10827)
# Experiment: ATG_THRa1_TRANS: Attagene TRANS-FACTORIAL HepG2 Assay for human Thyroid Receptor alpha (THRa1) (AID 2283014; active = hit-call score of the fitted dose curve at least 0.9, where 1 is the maximum)
# Conditions: not given
# In short: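 HepG2 cells transiently transfected with chimeric NR-Gal4 and GAL4-UAS reporter units, dosed 24 h. Reporter mRNA quantified by RT-PCR, fluorescent labeling, HpaI digestion and capillary electrophoresis; gain-of-signal fit versus DMSO.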
# Sequence of human Thyroid Receptor alpha (THRa1), THRA (gene 7067) (P10827 whole entry, looked up): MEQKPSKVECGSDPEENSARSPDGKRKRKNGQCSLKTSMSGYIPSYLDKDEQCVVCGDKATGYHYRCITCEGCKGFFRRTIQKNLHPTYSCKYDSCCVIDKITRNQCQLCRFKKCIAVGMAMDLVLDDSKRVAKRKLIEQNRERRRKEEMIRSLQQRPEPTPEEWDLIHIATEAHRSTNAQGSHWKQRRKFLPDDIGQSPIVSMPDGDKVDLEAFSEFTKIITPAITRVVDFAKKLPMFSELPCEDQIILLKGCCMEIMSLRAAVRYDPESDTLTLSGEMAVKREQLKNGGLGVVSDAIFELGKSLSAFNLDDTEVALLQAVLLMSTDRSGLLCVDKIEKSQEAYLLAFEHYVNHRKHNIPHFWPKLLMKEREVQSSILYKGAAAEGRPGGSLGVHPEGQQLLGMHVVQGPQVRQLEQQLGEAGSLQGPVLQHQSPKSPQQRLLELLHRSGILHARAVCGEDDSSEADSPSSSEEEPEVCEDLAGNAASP
row,SMILES,outcome
1,CC1(C)S[C@@H]2[C@H](NC(=O)[C@H](N)c3ccccc3)C(=O)N2[C@H]1C(=O)O,inactive
2,Cc1cc(C)c(S(=O)(=O)O)cc1N=Nc1cc(S(=O)(=O)O)c2ccccc2c1O,inactive
3,CCCc1c(OCCCCc2nn[nH]n2)ccc(C(C)=O)c1O,inactive
4,Clc1ccccn1,inactive
5,CCCCCCOC(=O)CCCCCCCC(=O)OCCCCCC,inactive
6,CC1=NN(c2cc(Cl)c(S(=O)(=O)O)cc2Cl)C(=O)C1N=Nc1ccc(S(=O)(=O)O)cc1 (configuration not stated),inactive
7,O=C(O)Cc1c[nH]c2ccccc12,inactive
8,CCCCCCCCCCC1CO1 (configuration not stated),inactive
9,O=[N+]([O-])c1ccc2nc[nH]c2c1,inactive
10,CCCCn1cc[n+](C)c1,inactive
11,CC(O)(P(=O)(O)O)P(=O)(O)O,inactive
12,Cc1cccnc1,inactive
13,Cc1ccccc1S(N)(=O)=O,inactive
14,C=C(C)C(=O)OCC1CCCO1 (configuration not stated),inactive
15,OCCOCCOCCOCCOCCO,inactive
16,C1=CCC=C1,inactive
17,CN(C)CCCN1c2ccccc2CCc2ccc(Cl)cc21,inactive
18,C[C@H]1C[C@H]2[C@@H]3CCC4=CC(=O)C=C[C@]4(C)[C@@]3(F)[C@@H](O)C[C@]2(C)[C@@]1(O)C(=O)CO,inactive
19,COC(OC)C(C)c1ccccc1 (configuration not stated),inactive
20,COCCCN,inactive
21,CC(=O)c1nccs1,inactive
22,COc1ccccc1OCC(O)CO (configuration not stated),inactive
23,O=C(O)c1nc(Cl)c(Cl)c(Cl)c1Cl,inactive
24,CC=CC(=O)O,inactive

# Read-out: Interleukin-1 alpha (IL1a), IL1A (gene 3552)
# Experiment: BSK_BE3C_IL1a: BioMAP Diversity Plus: BE3C Assay for Interleukin-1 alpha (IL1a) Biomarker Activity (AID 2283016)
# Conditions: primary human bronchial epithelial cells; actives raise or lower the signal
# In short: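 Measured in human lung primary bronchial epithelial cells: IL-1a by ELISA at 24 h after dosing, with bidirectional fitting against DMSO.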
SMILES,AC50,outcome
CCCCCCCCCCC1CO1 (configuration not stated),31.5 µM (active),
Cc1cccnc1,,inactive
CC(C)CC(=O)CC(C)CC(C)C (configuration not stated),31.5 µM (active),
CN(C)CCC(c1ccc(Cl)cc1)c1ccccn1 (configuration not stated),,inactive

# Read-out: Monocyte Chemoattractant Protein-1 (MCP1), CCL2 (gene 6347)
# Experiment: BSK_3C_MCP1: BioMAP Diversity Plus: 3C Assay for Monocyte Chemoattractant Protein-1 (MCP1) Biomarker Activity (AID 2283017)
# Conditions: primary human endothelial cells (HUVEC); actives raise or lower the signal
# In short: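 Human umbilical vein endothelial cells (3C system) exposed to chemicals for 24 h; MCP-1 quantified by ELISA against the DMSO baseline with bidirectional fitting, and parallel SRB staining used to assess cytotoxicity.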
SMILES,AC50,outcome
CCCCCCCCCCC1CO1 (configuration not stated),31 µM (active),
Cc1cccnc1,,inactive
CC(C)CC(=O)CC(C)CC(C)C (configuration not stated),31.2 µM (active),
CN(C)CCC(c1ccc(Cl)cc1)c1ccccn1 (configuration not stated),,inactive

# Read-out: Monocyte Chemoattractant Protein-1 (MCP1), CCL2 (gene 6347)
# Experiment: BSK_4H_MCP1: BioMAP Diversity Plus: 4H Assay for Monocyte Chemoattractant Protein-1 (MCP1) Biomarker Activity (AID 2283018)
# Conditions: primary human endothelial cells (HUVEC); actives raise or lower the signal
# In short: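 Primary human umbilical vein endothelium is exposed to chemical for 24 h before MCP-1 is assayed by ELISA. Concentration-response fitted bidirectionally relative to DMSO.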
SMILES,AC50,outcome
CCCCCCCCCCC1CO1 (configuration not stated),33.8 µM (active),
Cc1cccnc1,,inactive
CC(C)CC(=O)CC(C)CC(C)C (configuration not stated),31.1 µM (active),
CN(C)CCC(c1ccc(Cl)cc1)c1ccccn1 (configuration not stated),12 µM (active),

# Read-out: Human Leukocyte Antigen - DR isotype (HLADR), HLA-DRA (gene 3122)
# Experiment: BSK_3C_HLADR: BioMAP Diversity Plus: 3C Assay for Human Leukocyte Antigen - DR isotype (HLADR) Biomarker Activity (AID 2283019);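 as to outcome: ELISA of cell-surface HLA-DR on HUVEC 24 h after dosing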
# Conditions: primary human endothelial cells (HUVEC); actives raise or lower the signal
# In short: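 HUVEC monoculture, HLA-DR measured by ELISA 24 h after chemical dosing. Fitted bidirectionally against DMSO baseline; parallel SRB staining assessed cytotoxicity, with 3C proliferation read by SRB at 48 h.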
SMILES,AC50,outcome
CCCCCCCCCCC1CO1 (configuration not stated),28.6 µM (active),
Cc1cccnc1,,inactive
CC(C)CC(=O)CC(C)CC(C)C (configuration not stated),35.3 µM (active),
CN(C)CCC(c1ccc(Cl)cc1)c1ccccn1 (configuration not stated),,inactive

# Read-out: Interleukin-8 (IL8), CXCL8 (gene 3576)
# Experiment: BSK_3C_IL8: BioMAP Diversity Plus: 3C Assay for Interleukin-8 (IL8) Biomarker Activity (AID 2283020)
# Conditions: primary human endothelial cells (HUVEC); actives raise or lower the signal
# In short: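 Using DMSO-treated wells as the baseline, bidirectional curve fitting was applied to ELISA-measured IL-8 from human umbilical vein endothelial cultures sampled 24 h after compound addition.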
SMILES,AC50,outcome
CCCCCCCCCCC1CO1 (configuration not stated),32.8 µM (active),
Cc1cccnc1,,inactive
CC(C)CC(=O)CC(C)CC(C)C (configuration not stated),,inactive
CN(C)CCC(c1ccc(Cl)cc1)c1ccccn1 (configuration not stated),,inactive

# Read-out: Monokine induced gamma interferon (MIG), CXCL9 (gene 4283)
# Experiment: BSK_3C_MIG: BioMAP Diversity Plus: 3C Assay for Monokine induced gamma interferon (MIG) Biomarker Activity (AID 2283021);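 as to AC50: MIG protein level measured by immunoassay in the treated endothelial cultures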
# Conditions: primary human endothelial cells (HUVEC); actives raise or lower the signal
# In short: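 ELISA-measured MIG in dosed HUVEC 3C cultures at 24 h, analysed by bidirectional fitting with DMSO defining baseline activity.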
SMILES,AC50,outcome
CCCCCCCCCCC1CO1 (configuration not stated),34.4 µM (active),
Cc1cccnc1,,inactive
CC(C)CC(=O)CC(C)CC(C)C (configuration not stated),,inactive
CN(C)CCC(c1ccc(Cl)cc1)c1ccccn1 (configuration not stated),,inactive

# Molecular target: human Vitamin D Receptor (VDR), VDR (gene 7421) (UniProt P11473)
# Experiment: ATG_VDR_TRANS: Attagene TRANS-FACTORIAL HepG2 Assay for human Vitamin D Receptor (VDR) (AID 2283022; active = hit-call score of the fitted dose curve at least 0.9, where 1 is the maximum)
# Conditions: not given
# In short: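 HepG2 cells were transiently transfected with GAL4-UAS reporter units and a chimeric VDR-Gal4 construct, then dosed for 24 hours. Reporter mRNA was quantified by RT-PCR, fluorescent labeling, HpaI digestion and capillary electrophoresis; gain of signal analysed vs DMSO.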
# Sequence of human Vitamin D Receptor (VDR), VDR (gene 7421) (P11473 whole entry, looked up): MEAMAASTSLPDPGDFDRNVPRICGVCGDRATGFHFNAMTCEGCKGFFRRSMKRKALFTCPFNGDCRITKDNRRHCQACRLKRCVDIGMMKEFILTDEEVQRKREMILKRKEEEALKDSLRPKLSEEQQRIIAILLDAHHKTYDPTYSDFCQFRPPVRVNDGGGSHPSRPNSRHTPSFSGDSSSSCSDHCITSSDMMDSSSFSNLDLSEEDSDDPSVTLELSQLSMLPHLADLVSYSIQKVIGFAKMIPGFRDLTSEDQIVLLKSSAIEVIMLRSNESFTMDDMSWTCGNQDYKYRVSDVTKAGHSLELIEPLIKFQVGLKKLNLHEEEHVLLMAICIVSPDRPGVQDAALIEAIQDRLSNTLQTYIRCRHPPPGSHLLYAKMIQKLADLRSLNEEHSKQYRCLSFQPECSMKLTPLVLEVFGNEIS
row,SMILES,outcome
1,Cc1cc(C)c(S(=O)(=O)O)cc1N=Nc1cc(S(=O)(=O)O)c2ccccc2c1O,inactive
2,CCCc1c(OCCCCc2nn[nH]n2)ccc(C(C)=O)c1O,inactive
3,CC1=NN(c2cc(Cl)c(S(=O)(=O)O)cc2Cl)C(=O)C1N=Nc1ccc(S(=O)(=O)O)cc1 (configuration not stated),inactive
4,CC(C)CC(=O)O,inactive
5,CC1=C(CC=O)C(C)(C)CCC1,inactive
6,CC/C=C\CC1=C(C)CCC1=O,inactive
7,OCCN(CCO)c1cccc(Cl)c1,inactive

# Read-out: not listed separately
# Experiment: BSK_3C_SRB: Viability Assessment in the BioMAP Diversity Plus: 3C Assay (AID 2283023);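 also: cells read 24 h after compound dosing; fitted both ways against DMSO so a hit may be signal rise or drop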
# Conditions: primary human endothelial cells (HUVEC)
# In short: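 Human umbilical vein endothelial cells in the 3C system, treated 24 h. Total protein measured by 0.1% sulforhodamine B staining after 10% TCA fixation, read at 560 nm; bidirectional fit versus DMSO.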
SMILES,AC50,outcome
CCCCCCCCCCC1CO1 (configuration not stated),35.2 µM (active),
Cc1cccnc1,,inactive
CC(C)CC(=O)CC(C)CC(C)C (configuration not stated),35.2 µM (active),
CN(C)CCC(c1ccc(Cl)cc1)c1ccccn1 (configuration not stated),,inactive

# Read-out: Matrix Metallopeptidase 1 (MMP1), MMP1 (gene 4312)
# Experiment: BSK_BE3C_MMP1: BioMAP Diversity Plus: BE3C Assay for Matrix Metallopeptidase 1 (MMP1) Biomarker Activity (AID 2283024)
# Conditions: primary human bronchial epithelial cells; actives raise or lower the signal
# In short: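 In this multiplexed primary-cell system, human bronchial epithelium received chemicals for 24 h before an ELISA for MMP1. Values reflect bidirectional fits normalised to the DMSO baseline.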
SMILES,outcome,AC50
CCCCCCCCCCC1CO1 (configuration not stated),inactive,
Cc1cccnc1,inactive,
CC(C)CC(=O)CC(C)CC(C)C (configuration not stated),,20 µM (active)
CN(C)CCC(c1ccc(Cl)cc1)c1ccccn1 (configuration not stated),inactive,

# Read-out: not listed separately
# Experiment: BSK_3C_Vis: BioMAP Diversity Plus: 3C Assay for Morphology Visualization (AID 2283025);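 also: fitted both ways so gain or loss versus DMSO counts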;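 as to AC50: light microscopy image of cell morphology used as background control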
# Conditions: primary human endothelial cells (HUVEC)
# In short: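 Light-microscopy morphology readout, 24 h exposure, human primary umbilical vein endothelium; analysed relative to DMSO with bidirectional fitting.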
SMILES,AC50,outcome
CCCCCCCCCCC1CO1 (configuration not stated),37.8 µM (active),
Cc1cccnc1,,inactive
CC(C)CC(=O)CC(C)CC(C)C (configuration not stated),37.8 µM (active),
CN(C)CCC(c1ccc(Cl)cc1)c1ccccn1 (configuration not stated),,inactive

# Read-out: Pselectin, SELP (gene 6403)
# Experiment: BSK_4H_Pselectin: BioMAP Diversity Plus: 4H Assay for Pselectin Biomarker Activity (AID 2283026)
# Conditions: primary human endothelial cells (HUVEC); actives raise or lower the signal
# In short: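 Bidirectional fits against DMSO gave the endpoint. Cells: primary human umbilical vein endothelium, chemical-treated for 24 h before ELISA detection of P-selectin.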
SMILES,AC50,outcome
CCCCCCCCCCC1CO1 (configuration not stated),33.3 µM (active),
Cc1cccnc1,,inactive
CC(C)CC(=O)CC(C)CC(C)C (configuration not stated),30.1 µM (active),
CN(C)CCC(c1ccc(Cl)cc1)c1ccccn1 (configuration not stated),0.502 µM (active),

# Read-out: not listed separately
# Experiment: BSK_4H_SRB: Viability Assessment in the BioMAP Diversity Plus: 4H Assay (AID 2283027);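 also: cells exposed to compound for 24 h before staining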;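 as to AC50: curves fitted both ways versus DMSO so AC50 may be loss or gain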
# Conditions: primary human endothelial cells (HUVEC)
# In short: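 HUVEC, 24 h post-dose; 10% TCA fix, 0.1% SRB stain, A560 nm. Total protein = overt cytotoxicity, parallel to biomarker read. Bidirectional fit vs DMSO baseline.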
SMILES,AC50,outcome
CCCCCCCCCCC1CO1 (configuration not stated),30 µM (active),
Cc1cccnc1,,inactive
CC(C)CC(=O)CC(C)CC(C)C (configuration not stated),33.7 µM (active),
CN(C)CCC(c1ccc(Cl)cc1)c1ccccn1 (configuration not stated),,inactive

# Read-out: Thrombomodulin, THBD (gene 7056)
# Experiment: BSK_3C_Thrombomodulin: BioMAP Diversity Plus: 3C Assay for Thrombomodulin Biomarker Activity (AID 2283029)
# Conditions: primary human endothelial cells (HUVEC); actives raise or lower the signal
# In short: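 In a multiplexed primary-cell system, human umbilical vein endothelium received chemical and was assayed 24 h later for thrombomodulin by ELISA. Parallel cultures were SRB-stained (0.1% SRB after 10% TCA fixation, read at 560 nm) to flag cytotoxicity.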
SMILES,outcome,AC50
CCCCCCCCCCC1CO1 (configuration not stated),inactive,
Cc1cccnc1,inactive,
CC(C)CC(=O)CC(C)CC(C)C (configuration not stated),,20 µM (active)
CN(C)CCC(c1ccc(Cl)cc1)c1ccccn1 (configuration not stated),inactive,

# Read-out: Urokinase-type plasminogen activator receptor (uPAR), PLAUR (gene 5329)
# Experiment: BSK_4H_uPAR: BioMAP Diversity Plus: 4H Assay for Urokinase-type plasminogen activator receptor (uPAR) Biomarker Activity (AID 2283030)
# Conditions: primary human endothelial cells (HUVEC); actives raise or lower the signal
# In short: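 Human umbilical vein endothelial cells in the 4H system, 24 h after chemical dosing. Cell-surface uPAR measured by ELISA, fitted in both directions versus DMSO; cytotoxicity checked by SRB total protein in parallel cultures.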
SMILES,AC50,outcome
CCCCCCCCCCC1CO1 (configuration not stated),30.1 µM (active),
Cc1cccnc1,,inactive
CC(C)CC(=O)CC(C)CC(C)C (configuration not stated),30.9 µM (active),
CN(C)CCC(c1ccc(Cl)cc1)c1ccccn1 (configuration not stated),,inactive

# Read-out: Vascular endothelial growth factor receptor 2 (Homo sapiens) (UniProt P35968)
# Experiment: BSK_4H_VEGFRII: BioMAP Diversity Plus: 4H Assay for Vascular endothelial growth factor receptor 2 (VEGFR2) Biomarker Activity (AID 2283031);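 as to AC50: cell-surface VEGFR2 protein level quantified by ELISA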
# Conditions: primary human endothelial cells (HUVEC); actives raise or lower the signal
# In short: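 Primary human umbilical vein endothelial cells (4H system), 24 h exposure; cell-surface VEGFR2 measured by ELISA. Bidirectional fitting versus DMSO; cytotoxicity checked in parallel by SRB total-protein staining.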
SMILES,AC50,outcome
CCCCCCCCCCC1CO1 (configuration not stated),34.7 µM (active),
Cc1cccnc1,,inactive
CC(C)CC(=O)CC(C)CC(C)C (configuration not stated),32.6 µM (active),
CN(C)CCC(c1ccc(Cl)cc1)c1ccccn1 (configuration not stated),,inactive
